# EWS-Fli inh – EWS/Fli transcriptional activity inhibition; inhibition, % at 12.6 µM; 350,000 compounds, 0.67% hits; A673 NR0B1-luciferase reporter, viability-normalised; AID 651661;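 active = mean inhibition of at least 50% after viability correction, with every replicate also passing that limit; inconclusive = mean reaches 50% but only one of two replicates passes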;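 note: firefly luciferase signal divided by Alamar Blue viability fluorescence both relative to DMSO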
# PAX8 inh HTS – PAX8 transcriptional activity inhibition | RMG-I TPO-luciferase reporter, SteadyGlo, 24 h | inhibition, % at 12.6 µM | 360,000 compounds, 1.2% hits;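 active = mean replicate inhibition at least 60% with every replicate also reaching 60%; inconclusive = only one of the two criteria is met; inactive = mean below 60% and not all replicates reaching 60%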;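 note: luciferase light reporting Pax8 driven TPO promoter activity; plate controls were median of neutral control wells for no effect and mitoxantrone controls for full effect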
# MITF TRPM1 HTS – increases MITF-driven TRPM1 promoter luciferase signal | 300,000 compounds, 0.75% hits | SK-MEL-5 TRPM1-promoter luciferase, 24 h; % of positive control, neutral wells = 0 | activation, % at 12.5 µM;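 active = mean activation of at least 80% with every replicate also reaching 80%; inconclusive = mean reaches 80% but some replicate falls short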;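 note: 0% = neutral control wells and 100% = parthenolide positive control wells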
# Wnt act – activates Wnt/beta-catenin signaling in a reporter cell assay; activator, plate reader; activation, % at 9.35 µM; 300,000 compounds, 1.2% hits; AID 743398; in the data active = activation above about 30%, passing the limit was not always enough; inconclusive = no clear call, values can overlap the other calls;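 note: 0% = neutral control wells and 100% = positive control wells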
# esBAF inh – inhibitors of esBAF chromatin remodeling in mouse ES cells. 350,000 compounds, 2% hits. Bmi1-luciferase knock-in reporter, 24 h; 100% = twice the neutral-well signal. reporter increase, % at 12.5 µM. AID 602393; in the data active = activation above about 40%; inconclusive = no clear call, values can overlap the other calls;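 note: 0% = median of the plate's neutral control wells and 100% = double that signal; a rise in the Bmi1 reporter signal indicates esBAF inhibition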
# MITF TRPM1 inh – reduces MITF-dependent TRPM1 promoter luciferase signal. AID 488899. inhibition, % at 12.5 µM. 330,000 compounds, 0.83% hits. SK-MEL-5 TRPM1 promoter luciferase, 24 h;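 active = mean inhibition across replicates of 60% or more, whatever share of single replicates reaches that level; inconclusive = some that reach 60%, reason not given; inactive = mean inhibition across replicates below 60%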
# The depositor's hits bear a star; ? = inconclusive; · = no result given. Hits are enriched below; roughly 4% of the tested compounds scored in any of these assays.
SMILES,EWS-Fli inh,PAX8 inh HTS,MITF TRPM1 HTS,Wnt act,esBAF inh,MITF TRPM1 inh
O=C(c1cccs1)n1nc(-c2ccc(Cl)cc2)nc1NCc1ccco1,·,-93.2,·,51.7*,·,-21.3
O=C(C[C@H]1CC[C@H]2[C@@H](COC[C@H](O)CN2S(=O)(=O)c2ccc(F)cc2)O1)NCC1CCCCC1,-5.3,7.0,·,·,10.9,·
N#C[C@@H]1[C@@H](c2ccc(-c3cccc(F)c3)cc2)[C@H](CO)N1C(=O)NC1CCCC1,7.8,89.4*,·,·,4.0,·
O=c1c2ccccc2sc2ccc(Cl)cc12,-33.1,-16.8,52.3,·,·,-43.8
CCN(CC)c1ccc(/C=N/NC(=O)c2cccc(S(=O)(=O)N3CCOCC3)c2)c(O)c1,26.3,?,-81.5,21.5,-50.2,82.3*
CCCNC(=O)C[C@H]1CC[C@H]2[C@@H](COC[C@@H](O)CN2Cc2cccc(F)c2)O1,2.9,10.2,·,·,1.5,·
C[C@@H]1CN([C@@H](C)CO)C(=O)c2cc(C#Cc3cccc(F)c3)cnc2O[C@@H]1CN(C)CC1CC1,11.3,·,·,·,·,·
C[C@@H]1CN([C@@H](C)CO)S(=O)(=O)c2ccc(-c3ccncc3)cc2O[C@H]1CN(C)C(=O)C1CCC1,-0.4,·,·,·,·,·
O=[N+]([O-])c1ccc(/C=N/NC(=S)Nc2ccc(Cl)cc2Cl)s1,10.5,92.1*,-40.4,5.1,-8.7,40.4
CC(C)CC(=O)NC(c1cccs1)c1ccc2cccnc2c1O (stereo not drawn),·,·,-67.3,·,·,?
Cc1ccc2sc(N(CCCN(C)C)C(=O)c3ccc(S(=O)(=O)N(C)C4CCCCC4)cc3)nc2c1C,52.4,29.0,-77.9,-20.9,·,77.2*
COc1ccc(C2NCCc3c2[nH]c2ccccc32)cc1COc1ccc(F)cc1 (stereo not drawn),78.2*,22.5,-24.2,-9.0,·,21.6
O=C(c1ccc(F)cc1)c1ccc(N2CCCCC2)cc1,-84.5,-193.1,103.0*,39.8*,35.8,-94.7
C/C(=N/O)c1no[n+]([O-])c1/C(C)=N\O,11.5,2.3,·,37.9*,·,-3.8
S=C(NN=Cc1ccccn1)N(Cc1ccccn1)Cc1ccccn1,-0.2,20.1,-74.3,-23.4,-26.8,74.4*
Cc1cc2ccccn2c1C(=O)c1cccc([N+](=O)[O-])c1,-6.1,5.3,-7.7,-0.7,·,11.5
CCC(=O)N1CC2(C1)[C@H](c1ccc(-c3ccc(F)cc3)cc1)[C@@H](CO)N2S(C)(=O)=O,0.0,7.2,·,·,·,·
Cc1cnc(C(=O)N(c2ccccc2)C(c2ccccc2)c2nc3ccccc3[nH]2)cn1 (stereo not drawn),-32.6,-98.1,·,-2.0,44.9*,·
O=C(c1cc(COc2ccc(F)cc2F)on1)N1C[C@H]2CC[C@H]1C2,·,-128.0,79.1,14.5,46.1*,-74.6
COc1ccc(NC(=O)c2ccc(Cl)nc2)cc1S(=O)(=O)N1CCOCC1,0.9,14.5,-9.2,-3.4,3.0,7.2
CC(=O)Nc1ccc(NC(=O)CN(c2ccccc2Cl)S(C)(=O)=O)cc1,·,·,4.6,40.0*,-2.2,-6.5
O=C(COc1ccccc1Br)NC1CC1,·,-28.3,8.7,-0.7,·,-6.4
COc1cccc(CN(C)C[C@H]2OCc3ccccc3-c3c(n(C)c4ccccc34)C(=O)N([C@H](C)CO)C[C@H]2C)c1,4.6,·,·,·,·,·
C[C@H]1CCCCO[C@H](CN(C)S(=O)(=O)c2ccc(Cl)cc2)[C@@H](C)CN([C@@H](C)CO)C(=O)c2cc(NS(=O)(=O)c3cn(C)cn3)ccc2O1,-0.6,-13.5,·,·,1.6,·
C[C@H](CO)N1C[C@H](C)[C@H](CN(C)Cc2ccc(C(F)(F)F)cc2)Oc2ccc(NS(=O)(=O)c3ccc(F)cc3)cc2CC1=O,-0.5,84.9*,·,·,13.4,·
SMILES,EWS-Fli inh,PAX8 inh HTS,MITF TRPM1 HTS,Wnt act,esBAF inh,MITF TRPM1 inh
N#Cc1cccc(-c2ccc(C3[C@@H]4CN(C(=O)Cc5ccccc5)C[C@H]3N4)cc2)c1 (stereo partly drawn),7.2,-10.8,·,·,·,·
COc1ccc(NC(=O)/C(Cl)=C(/Cl)S(=O)(=O)Cc2ccc(C)cc2)cn1,·,·,-93.8,-2.6,-16.1,94.2*
O=C(O)C(=O)/C(=C\c1ccccc1)c1ccc2ccccc2n1,·,·,5.8,·,37.1,-3.0
CCCCN1C(C)=CC(=C2C(=O)c3ccccc3C2=O)C=C1C,-51.4,-1.7,-10.8,10.4,·,9.3
CC(=O)OCCN1c2ccccc2Sc2cnccc21,-3.6,-37.4,·,-2.1,-8.3,·
CCCC#Cc1ccc2c(c1)O[C@@H](CN(C)C(=O)c1ccccn1)[C@H](C)CN([C@H](C)CO)S2(=O)=O,-8.4,·,·,·,0.7,·
CC(C)(C)n1ncc2c(=O)n(CC(=O)OCc3ccccc3)cnc21,·,·,-10.9,·,9.5,12.9
CC(C)c1ccc(NC(=O)c2ccccc2NC(=O)C2CCCCC2C(=O)O)cc1 (stereo not drawn),-41.3,-145.2,48.9,35.1*,64.4*,-42.5
CN(C)/C=C/C=C1C(=O)CCCC1=O,·,-15.2,-2.6,72.7*,-1.7,6.5
Cc1cccc(-c2ncc(S(=O)(=O)C(C)(C)C)c(N)n2)c1,-81.7,-100.2,93.8*,34.6*,67.7*,-90.0
CCS(=O)(=O)N1CC2(CN(C)[C@@H](CO)c3c2c2ccc(OC)cc2n3C)C1,-6.7,·,·,·,·,·
C[C@@H]1CCCCO[C@@H](CN(C)Cc2ccc(C(F)(F)F)cc2)[C@@H](C)CN([C@@H](C)CO)C(=O)c2cc(NS(=O)(=O)c3ccc(F)cc3)ccc2O1,-0.5,86.1*,·,·,-0.4,·
COc1cc(C#Cc2ccc3cc(CCO)oc(=O)c3c2)cc(OC)c1,-140.2,-215.9,143.9*,38.4*,58.2*,-136.5
C(=C\c1ccccc1)/C=N/N1CCN(c2ccccn2)CC1,·,·,85.3*,·,·,-81.8
CC1CCCN(c2ccc(C(=O)NCc3cccs3)cn2)C1 (stereo not drawn),·,·,79.3,·,94.3*,-70.6
O=C(N/N=C/c1ccccc1O)c1cccc(C(F)(F)F)c1,·,26.8,-39.9,·,·,37.6
C[C@H](CO)N1C[C@H](C)[C@@H](CN(C)C(=O)Cc2ccncc2)Oc2ncc(C#C[C@@H](C)O)cc2C1=O,11.1,12.7,·,·,5.7,·
COCCNc1nc(NCc2ccc(NC(C)=O)cc2)c2sc(-c3ccccc3)cc2n1,43.3,86.4*,·,-2.1,9.6,·
O=C(NC(=S)Nc1ccc(Br)cn1)c1cccs1,-59.2,-104.2,21.5,58.9*,·,-23.2
O=C(Cc1ccccn1)N1CC(=O)N2[C@@H](CO)[C@@H](c3ccc(C#CC4CCCCC4)cc3)[C@@H]2C1,-1.6,17.4,·,·,·,·
CCOC(=O)c1ccc(/[N+]([O-])=C/c2ccccc2)cc1,-54.2,-151.5,57.5,18.6,53.1*,-54.5
CC1CCC(C(C)C)C(OC(=O)Cn2c(-c3ccc(F)cc3)[n+](C)c3ccccc32)C1 (stereo not drawn),13.4,94.2*,-80.2,-5.3,·,79.6*
